For 87 compounds, activity change, negative = inhibition results are on record in PubChem BioAssay AID1259415 (National Center for Advancing Translational Sciences (NCATS), 2018).

About 18,000 (4.4%) of roughly 410,000 compounds were called active. Inconclusive results (about 7%) are left out. Rule as the data show it: active = activity change below about -60%; inconclusive = no clear call, values can overlap the other calls; inactive = above about -39%. For the sample, actives were picked, then their nearest neighbours and some compounds at random.
% is scaled to controls: 0 for no effect and ±100 for the full control effect.

The assay in a line: qHTS Assay for inhibitors of the human cytomegalovirus (HCMV). The following applies: HFF cells, HCMV-luciferase reporter, 72 h; at 57.5 µM; stronger effect = lower value. The procedure, abridged: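 Human foreskin fibroblasts infected with luciferase-reporter HCMV at MOI 1 PFU/cell, compounds at two doses. Luciferase measured 72 h post infection; normalized to buffer-only basal and Salinomycin (10uM) controls.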
Background: In qHTS, concentration-response curves come from the screen itself.
On to `CC[C@H](C)[C@H]1CNC(=O)C(=O)N1CC1CCN(CCc2ccc(OC)c(OC)c2)CC1`, for which the activity change, negative = inhibition is 15.6% (inactive).

For `COc1cc(/C=C(\C#N)C(=O)Nc2ccc3ccccc3c2)c([N+](=O)[O-])cc1OC`, the activity change, negative = inhibition is 16.2% (inactive).

Consider `COc1cc(/C=C2/SC(=S)N(Cc3ccccc3)C2=O)cc(OC)c1O`, for which the activity change, negative = inhibition was -63.1% (active).

As to `Fc1cccc(-n2ncc3c2ncn2nc(-c4ccccc4Cl)nc32)c1`, the activity change, negative = inhibition is -25.2% (inactive).

For `Cc1ccccc1CN1CCC(CNC(=O)c2c(C)oc3ncnc(N4CCCCC4)c23)CC1`, the activity change, negative = inhibition is -4.04% (inactive).

As for `CC(=O)N1CCc2cc(S(=O)(=O)Nc3ccccc3N3CCN(C)CC3)ccc21`, the activity change, negative = inhibition is -37.8% (inactive).

With `COc1ccc(OCc2ccc(-c3nc(C#N)c(N4CCN(c5ccccc5)CC4)o3)o2)cc1`, the activity change, negative = inhibition was 2.46% (inactive).

Consider `Cc1cccc(NC(=O)Cn2c(=O)n(CCC(C)C)c(=O)c3cccnc32)c1`, for which the activity change, negative = inhibition is 28.9% (inactive).

`CC(Cc1ccccc1)NCCC(c1ccccc1)c1ccccc1` (configuration not stated): the activity change, negative = inhibition is -91.4% (active).

For `COc1cc(OC)cc(C(=O)N[C@H](C(=O)Nc2nc3ccccc3[nH]2)C(C)C)c1`, the activity change, negative = inhibition was -77% (active).

As to `CCn1c(C(=O)Nc2cc(Cl)ccc2C)cc2sc(Cl)cc21`, the activity change, negative = inhibition is -25.2% (inactive).

Turning to `Cc1ccc(S(=O)(=O)Nc2ccc3ncccc3c2)cc1`, the activity change, negative = inhibition is -97.8% (active).

Turning to `CS(=O)(=O)N(CC(=O)N/N=C/c1ccccn1)c1ccc(Oc2ccccc2)cc1`, the activity change, negative = inhibition is -1.4% (inactive).

As to `COc1ccccc1C(=O)OCC(=O)NCCNC(=O)COC(=O)c1ccccc1OC`, the activity change, negative = inhibition is -25.9% (inactive).

`CCC(=O)NC(Nc1cc(C)ccn1)(C(F)(F)F)C(F)(F)F`: the activity change, negative = inhibition was 27.3% (inactive).

As to `Cn1cc([N+](=O)[O-])c(C(=O)Nc2ccc3c(c2)OCCO3)n1`, the activity change, negative = inhibition was -91% (active).

Consider `Cc1ccc(-n2c(C)cc(C(=O)CSc3nnc4ccccn34)c2C)cc1`, for which the activity change, negative = inhibition was -86.1% (active).

On to `Cc1ccccc1NC(=O)Cn1c(=O)n(Cc2ccco2)c(=O)c2ccc(C(=O)NC3CCCC3)cc21`, for which the activity change, negative = inhibition was 36.1% (inactive).

For `Cc1nc(N)sc1-c1ccccc1`, the activity change, negative = inhibition was -23.6% (inactive).

On to `Cc1c(NS(=O)(=O)c2ccc(Cl)cc2)c(=O)n(-c2ccccc2)n1C`, for which the activity change, negative = inhibition was 8.64% (inactive).

Regarding `CN(C)CCCn1c(-c2ccc(Cl)cc2)csc1=Nc1ccccc1`, the activity change, negative = inhibition was -19.8% (inactive).

For `CCc1cccc(CC)c1NC(=O)Cn1c(=O)c(-c2cc(C)ccc2NC(C)=O)nc2ccccc21`, the activity change, negative = inhibition is -4.17% (inactive).

With `CCOC(=O)c1c(C)oc2nc(C)nc(Nc3ccc(CC)cc3)c12`, the activity change, negative = inhibition was 8.66% (inactive).

As for `O=S(=O)([N-]c1nc2ccccc2nc1-[n+]1ccc(Cc2ccccc2)cc1)c1ccc(Br)s1`, the activity change, negative = inhibition is -110% (active).

On to `O=C(CN1CCSc2ccccc21)N1CCN(c2ccccc2)CC1`, for which the activity change, negative = inhibition is -1.62% (inactive).

Regarding `CC(OC(=O)CN1C(=O)C2CCCCC2C1=O)C(=O)Nc1ncc(Cl)cc1Cl` (configuration not stated), the activity change, negative = inhibition is 22.5% (inactive).

`Cc1ccc(Cl)cc1N1CCN(C(=O)c2cnc3c(-c4ccc(F)cc4)c(C)nn3c2C)CC1`: the activity change, negative = inhibition is 7.36% (inactive).

On to `C/C(=N\NC(=O)c1ccccc1F)c1ccccn1`, for which the activity change, negative = inhibition was -113% (active).

As for `Cc1ccn(C(CC(=O)c2ccc(Br)cc2)C(=O)O)n1` (configuration not stated), the activity change, negative = inhibition is 18.9% (inactive).

With `Cc1ccc(-c2nnc(SCc3ccccc3C)o2)cc1`, the activity change, negative = inhibition is 82.8% (inactive).

Take `COc1ccc(CN2CCCCC2C)cc1OC` (configuration not stated): the activity change, negative = inhibition was 13.3% (inactive).

With `CCOC(=O)c1[nH]cnc1C(=O)Nc1ccccc1C`, the activity change, negative = inhibition is -21.4% (inactive).

As for `CC(=NNC(N)=O)c1ccc(Cl)c(-n2cccc2)c1`, the activity change, negative = inhibition was 25.6% (inactive).

Regarding `COc1cc(NC(=O)Cn2c(=O)n(Cc3ccco3)c(=O)c3oc4ccccc4c32)cc(OC)c1`, the activity change, negative = inhibition was -18.5% (inactive).

Consider `NS(=O)(=O)c1ccc(CCNC(=O)CCCCCn2c(=O)[nH]c3ccccc3c2=O)cc1`, for which the activity change, negative = inhibition is 34% (inactive).

Turning to `CCN(CC)C(=O)CSc1nc2cc3c(cc2c(=O)n1CCCC(=O)NCc1ccc2c(c1)OCO2)OCO3`, the activity change, negative = inhibition was -89.8% (active).

As for `O=C(COC(=O)Cc1ccccc1F)NCCc1ccccc1`, the activity change, negative = inhibition was 106% (inactive).

Take `CCc1cc(-c2nnn(CCC3COCCO3)c2CC)ccc1-c1cn(Cc2ccc3ccccc3c2)nn1` (configuration not stated): the activity change, negative = inhibition was -80.6% (active).

As to `Cc1ccc(CC2CC(=O)N(c3nc(C)cc(C)n3)C2=O)cc1` (configuration not stated), the activity change, negative = inhibition is -6.32% (inactive).

With `CCN(CC)c1ccc(C2C(C(N)=O)=C(C)Nc3nc(SCc4ccccc4)nn32)cc1` (configuration not stated), the activity change, negative = inhibition was -90.4% (active).

Regarding `Cc1ccc(Cl)cc1-n1ncc2c(N3CCC(C(N)=O)CC3)ncnc21`, the activity change, negative = inhibition is -7.89% (inactive).

For `CC1CCN(C(=O)Cn2c(=O)n(-c3ccc(Cl)cc3)c(=O)c3c4c(sc32)CCC4)CC1`, the activity change, negative = inhibition is 3.05% (inactive).

Take `CC(C)OC(=O)c1sc2nc3c(cc2c1N)C(=O)CCC3`: the activity change, negative = inhibition was 45.7% (inactive).

As for `COc1ccccc1CC(=O)Nc1ccc(S(=O)(=O)N2CCCC2)cc1`, the activity change, negative = inhibition was -14.7% (inactive).

Take `CCc1ccc(NC(=O)CN2C(=O)C(c3ccccc3)=NC23CCCCCC3)cc1`: the activity change, negative = inhibition is 16.1% (inactive).

Consider `CCNC(=O)c1cc2n(n1)CCCN(Cc1ccc(C)cc1)C2=O`, for which the activity change, negative = inhibition is -3.42% (inactive).

Turning to `O=C(NCCCN1CCCC1=O)C(=O)NCC1OCCN1S(=O)(=O)c1ccc(Br)cc1` (configuration not stated), the activity change, negative = inhibition is -19.1% (inactive).

As to `COc1ccccc1C(=O)Nn1c(-c2cccs2)nc2ccccc2c1=O`, the activity change, negative = inhibition is -71.7% (active).

Take `Cc1oc(-c2ccccc2F)nc1CN1CCC(C(=O)NCCc2ccc(Cl)cc2)CC1`: the activity change, negative = inhibition is 0.215% (inactive).

Turning to `Cc1ccc(-n2cc3ccc([N+](=O)[O-])cc3n2)cc1`, the activity change, negative = inhibition is 46.8% (inactive).

`COc1ccc(CCNC(=O)c2cnc3sc(N4CCCCCC4)nn3c2=O)cc1OC`: the activity change, negative = inhibition was 0.444% (inactive).

Regarding `Cc1ccc(NC(=O)C(Cc2ccccc2)NS(=O)(=O)c2ccc3c(c2)oc(=O)n3C)cc1C` (configuration not stated), the activity change, negative = inhibition was 1.25% (inactive).

Consider `CCN(Cc1ccccc1)Cc1c(O)ccc2c(=O)c(-c3ccc(Cl)cc3Cl)coc12`, for which the activity change, negative = inhibition is 1.81% (inactive).

As to `Cc1cccc(C(=O)OCC(=O)NC(C)C2CC3CCC2C3)c1O` (configuration not stated), the activity change, negative = inhibition is 50.9% (inactive).

Regarding `CCC(=O)N1CCc2cc(Br)cc(S(=O)(=O)CCC(=O)NCc3ccccc3OC)c21`, the activity change, negative = inhibition is -3.98% (inactive).

Consider `Cc1nc2sc(C)c(C)n2c(=O)c1S(=O)(=O)NCCc1ccc(Cl)cc1`, for which the activity change, negative = inhibition is 6.07% (inactive).

`Cc1nn(-c2ccccc2)c(-n2cccc2)c1C(=O)O`: the activity change, negative = inhibition is -33.7% (inactive).

With `CCOC(=O)C1CCCN(C(=O)c2ccc(C)c(F)c2)CC1` (configuration not stated), the activity change, negative = inhibition was -2.4% (inactive).

As to `CCOc1ccc(CCNC(=O)c2cc3c(=O)n(C)c4ccccc4c3n2C)cc1`, the activity change, negative = inhibition is -15.3% (inactive).

Turning to `O=C(c1cccc(F)c1)N1CCN(c2ccc([N+](=O)[O-])c3cccnc23)CC1`, the activity change, negative = inhibition is -7.42% (inactive).

Regarding `Cc1nc2ccc(S(=O)(=O)NC(C(=O)NCc3ccccc3Cl)C(C)C)cc2s1` (configuration not stated), the activity change, negative = inhibition was -12.9% (inactive).

As to `COC(=O)c1cc(S(=O)(=O)N2CCN(c3cc(C)ccc3C)CC2)c[nH]1`, the activity change, negative = inhibition was 9.83% (inactive).

In the case of `CCN1CCN(c2nc(Nc3cc(OC)ccc3OC)nc(Nc3cc(OC)ccc3OC)n2)CC1`, the activity change, negative = inhibition was -64.4% (active).

`CCOC(=O)CNc1nc(Cl)nc(Nc2ccc(OC)cc2OC)n1`: the activity change, negative = inhibition was -6.89% (inactive).

Turning to `CCOc1ccc(-n2nc3ccc(NC(=O)c4ccc(OC)c(Cl)c4)cc3n2)cc1`, the activity change, negative = inhibition was 1.85% (inactive).

As for `CCOC(=O)c1cccc(NC(=O)c2cc(CN3CCCC3)on2)c1`, the activity change, negative = inhibition was 88.3% (inactive).

With `O=C(Cn1cnc2c(oc3ccccc32)c1=O)Nc1ccc(OC(F)(F)F)cc1`, the activity change, negative = inhibition was 14% (inactive).

Take `CC(C)NC(=O)COCc1cc(-c2ccc3c(c2)OCO3)on1`: the activity change, negative = inhibition was -102% (active).

In the case of `CCC(=O)N1c2ccccc2CC1C(=O)N1CCN(c2ccccc2)CC1` (configuration not stated), the activity change, negative = inhibition was 2.26% (inactive).

Consider `Cc1cc2c(cc1C)[n+](C)cn2CC(O)COCC1CC=CCC1` (configuration not stated), for which the activity change, negative = inhibition was -71.1% (active).

As for `NS(=O)(=O)c1ccc(NC(=O)COc2ccc(S(=O)(=O)NC3CCCCC3)cc2)cc1`, the activity change, negative = inhibition is 15.5% (inactive).

Turning to `Cc1ccc(-c2cn3cc([N+](=O)[O-])ccc3n2)cc1`, the activity change, negative = inhibition is -89.1% (active).

As for `CC(=O)N1c2ccc(S(=O)(=O)N3CCCC(C(=O)Nc4ccc(C)cc4C)C3)cc2CC1C` (configuration not stated), the activity change, negative = inhibition was 33.5% (inactive).

For `COC(=O)c1c(NC(=O)c2ccc(S(=O)(=O)N3CCOCC3)cc2)sc2c1CCN(C(C)C)C2`, the activity change, negative = inhibition is -4.29% (inactive).

With `CCc1cc2c(cc3c(=O)n(CC(=O)N4CCN(c5cc(Cl)ccc5C)CC4)ncn32)s1`, the activity change, negative = inhibition was 85.8% (inactive).

Regarding `COCCN1C2=C(COC(C)(C)C2)C(=S)NC1c1ccccc1` (configuration not stated), the activity change, negative = inhibition is 5.54% (inactive).

Consider `O=C(c1ccc(CN2CCOCC2)cc1)N1CCN(c2ccccc2F)CC1`, for which the activity change, negative = inhibition is 16.2% (inactive).

For the compound `C#CCOc1ccccc1/C=C1/C(=O)ON=C1C`, the activity change, negative = inhibition is 52.7% (inactive).

Take `COC(=O)C(O)(c1ccc(NC(=O)c2ccco2)c(OC)c1)C(F)(F)F` (configuration not stated): the activity change, negative = inhibition was 14.6% (inactive).

Take `O=C(C1COc2ccccc2O1)N(Cc1cccnc1)c1nc2c(F)cc(F)cc2s1` (configuration not stated): the activity change, negative = inhibition was 0% (inactive).

As to `O=C1OCCC1=COCCCCOC=C1CCOC1=O`, the activity change, negative = inhibition was 19% (inactive).

For the compound `COc1ccc(C2C(=O)N(C3CCCCCC3)CC(=O)N2CCc2ccc(Cl)cc2)cc1OC` (configuration not stated), the activity change, negative = inhibition is -12.5% (inactive).

As for `CC(CNC(=O)c1nnc(Cc2cccc(F)c2)o1)c1ccccc1` (configuration not stated), the activity change, negative = inhibition is -15.6% (inactive).

With `COc1ccccc1Nc1cc(C(=O)NCCCN(C)C2CCCCC2)c2ccccc2n1`, the activity change, negative = inhibition was -98.1% (active).

As to `C=C(C)CNC(=S)N/N=C/c1ccccc1OCC(=O)O`, the activity change, negative = inhibition was -63.4% (active).

On to `CCc1ccc(NC(=O)C(C)OC(=O)/C=C/c2cccc([N+](=O)[O-])c2)cc1` (configuration not stated), for which the activity change, negative = inhibition was 7.98% (inactive).

In the case of `COc1ccc(OCC(O)CNC(=O)Nc2ccc(Cl)cc2)cc1` (configuration not stated), the activity change, negative = inhibition was -6.88% (inactive).
